Results from article PMC7826789 (International Journal of Molecular Sciences, 2021).

Legend:
Conditions in all cases: Compound Concentration (nM):1000
PRKG1 = test system: PRKG1
PRKG2 = test system: PRKG2
PRKR = test system: T1, PRKR
T1 construct: gene EIF2AK2

PRKX = test system: PRKX
PRP4 = test system: T2, PRP4
T2 construct: gene PRPF4B

PYK2 = test system: T3, PYK2
T3 construct: gene PTK2B

QSK = test system: T4, QSK
T4 construct: gene KIAA0999

RAF1 = test system: RAF1
RET(M918T) = test system: RET(M918T)
RET(V804L) = test system: RET(V804L)
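Also: KINOMEscan scanMAX binding as percent activity remaining versus control; lower means stronger binding.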

| Structure (SMILES) | Percent Control (PRKG1) | Percent Control (PRKG2) | Percent Control (PRKR) | Percent Control (PRKX) | Percent Control (PRP4) | Percent Control (PYK2) | Percent Control (QSK) | Percent Control (RAF1) | Percent Control (RET(M918T)) | Percent Control (RET(V804L)) |
| --- | --- | --- | --- | --- | --- | --- | --- | --- | --- | --- |
| CC1=C(C(=O)Nc2ccc3[nH]ncc3c2)C(c2ccc3ccccc3c2)CC(=O)N1 (centres unmarked) [GSK270822A] | 48% | 29% | 89% | 22% | 62% | 77% | 91% | 87% | 34% | 46% |
| Cl.O=S1CCN(Cc2ccc(-c3ccc4ncnc(Nc5ccc(OCc6ccccc6)c(F)c5)c4c3)o2)CC1 [GW576924A] | 100% | 100% | 86% | 100% | 100% | 100% | 100% | 100% | 100% | 100% |
| CCn1c(-c2nonc2N)nc2c(C#CC(C)(C)O)nc(OCCNC)cc21.Cl [GSK949675] | 34% | 0.5% | 94% | 7.9% | 90% | 100% | 99% | 100% | 73% | 88% |
| COc1cc2ncnc(Nc3ccc4c(cnn4Cc4ccccc4)c3)c2cc1OC.Cl [GW282449A] | 93% | 100% | 89% | 100% | 100% | 100% | 100% | 100% | 90% | 100% |
| O=C(Nc1n[nH]c2nc(-c3ccc(O)cc3)c(Br)cc12)C1CC1 [SB-725317] | 100% | 97% | 59% | 100% | 100% | 100% | 100% | 46% | 100% | 100% |
| CN(C)c1cc2c(Nc3ccc4c(cnn4Cc4ccccc4)c3)ncnc2cn1 [GW282974X] | 100% | 93% | 76% | 80% | 100% | 83% | 95% | 100% | 82% | 93% |
| NS(=O)(=O)c1ccc(N/N=C2\C(=O)Nc3ccc(C(=O)NCCc4c[nH]cn4)cc32)cc1 [GW300660X] | 62% | 49% | 87% | 100% | 100% | 100% | 89% | 100% | 100% | 100% |
| COc1cc(/C=N/Nc2ncnc3[nH]ncc23)ccc1O [GW578748X] | 100% | 22% | 41% | 100% | 100% | 100% | 90% | 100% | 4.6% | 76% |
| CN1CCN(C(=O)c2ccc(NC(=O)Nc3ccc(N(C)c4ccnc(Nc5ccc(CS(C)(=O)=O)cc5)n4)cc3)cc2)CC1.Cl [GW830263A] | 100% | 100% | 100% | 100% | 88% | 20% | 86% | 90% | 0.2% | 5.5% |
| Cl.O=C(O[C@H]1CN[C@H](C#Cc2cc3ncnc(Nc4ccc5c(cnn5Cc5ccccc5)c4)c3s2)C1)N1CCOCC1 [GSK200398A] | 95% | 100% | 65% | 77% | 100% | 99% | 100% | 88% | 100% | 100% |
| COc1ccccc1-c1cc(/C=C2\C(=O)Nc3ncc(Br)cc32)cc(Br)c1O [GW442130X] | 100% | 100% | 90% | 100% | 96% | 100% | 100% | 100% | 100% | 91% |
| COc1ccc(COc2ccc(Cc3cnc(N)nc3N)cc2OC)cc1 [GW632580X] | 100% | 86% | 100% | 100% | 88% | 84% | 100% | 100% | 93% | 88% |
| CCc1ccc(Oc2nccc(-c3c(-c4ccc(F)cc4)ncn3C3CCNCC3)n2)cc1 [SB-242719] | 100% | 92% | 100% | 86% | 100% | 97% | 85% | 100% | 93% | 88% |
| COc1cccc(-c2c[nH]c3c(N/N=C/c4ccncc4)ncnc23)c1 [GW814408X] | 100% | 97% | 94% | 100% | 100% | 100% | 28% | 74% | 79% | 95% |
| NS(=O)(=O)c1ccc(N/N=C2\C(=O)Nc3ccc(Cl)cc32)cc1 [GW280670X] | 85% | 100% | 86% | 100% | 100% | 100% | 100% | 100% | 100% | 100% |
| Cl.O=C(Nc1ccc(Oc2ccc3[nH]c(NC(=O)c4ccccc4)nc3c2)cc1)Nc1cc(C(F)(F)F)ccc1F [GW709042A] | 91% | 88% | 85% | 100% | 100% | 100% | 100% | 27% | 2.5% | 3.6% |
| NS(=O)(=O)c1ccc(Nc2ncc(-c3ccccc3)o2)cc1 [GW572399X] | 96% | 100% | 55% | 100% | 100% | 100% | 100% | 100% | 100% | 100% |
| COc1cc(N2CCN(C(C)C)CC2)ccc1Nc1nc(Nc2ccc(F)cc2C(=O)NC[C@@H](O)CO)c2cc[nH]c2n1 [GSK1392956A] | 100% | 100% | 80% | 80% | 100% | 2.4% | 100% | 100% | 93% | 86% |
| COc1ccc2cc(-c3c(-c4ccncc4)nc(-c4ccc(S(C)(=O)=O)cc4C)n3C)ccc2c1 [SB-633825] | 100% | 83% | 100% | 95% | 68% | 57% | 79% | 74% | 72% | 94% |
| Nc1ncnc2occ(-c3ccc(NC(=O)Nc4cc(C(F)(F)F)ccc4F)cc3)c12 [GW770249X] | 71% | 100% | 72% | 100% | 100% | 90% | 100% | 38% | 0.8% | 0.6% |
